Assay [1] can be described thus: Quantitative High-Throughput drug screen in 47 multiple myeloma cell lines against the NCATS MIPE library collection: JIM3_ECACC cell viability assay (AID 1918963; further: nearly all actives have a fitted effect of over 35% in size). The following applies: JIM3 myeloma viability, CellTiter-Glo ATP, 48 h; series mostly up to 45.8 µM. A digest of the protocol: (§1)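 Approved and investigational drugs from MIPE 4.0 were added by pin tool to 500 cells per well. After 48 hours at 37C, ATP-based CellTiter-Glo luminescence indicated remaining viability.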

The nature of assay [2]: Quantitative High-Throughput drug screen in 47 multiple myeloma cell lines against the NCATS MIPE library collection: JIM1_ECACC cell viability assay (AID 1918964). The following applies: JIM1 myeloma viability, CellTiter-Glo ATP luminescence, 48 h; series mostly up to 45.8 µM. Put shortly:
(§2)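 Inhibition of cell viability is measured here. Each line was plated at 500 cells per well, treated with MIPE 4.0 drugs, kept 48 hours at 37C, then assayed for ATP content by CellTiter-Glo luminescence.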

Assay [3] in a line: Quantitative High-Throughput drug screen in 47 multiple myeloma cell lines against the NCATS MIPE library collection: JJN3_DSMZ cell viability assay (AID 1918966; further: nearly all actives have a fitted effect of over 50% in size). The following applies: JJN3 myeloma cells viability, CellTiter-Glo ATP, 48 h; series mostly up to 45.8 µM. A digest of the protocol: as §2
A general note: ATP-based viability assays read luminescence as a measure of living cells.

The nature of assay [4]: Quantitative High-Throughput drug screen in 47 multiple myeloma cell lines against the NCATS MIPE library collection: H1112_PLB cell viability assay (AID 1918967; further: nearly all actives have a fitted effect of over 30% in size). The settings on record: H1112 myeloma cells viability, ATP luminescence, 48 h; series mostly up to 45.8 µM. Put shortly:
as §2

Assay [5] is described as follows: Quantitative High-Throughput drug screen in 47 multiple myeloma cell lines against the NCATS MIPE library collection: Karpas25_ECACC cell viability assay (AID 1918968; further: nearly all actives have a fitted effect of over 35% in size). The settings on record: Karpas25 myeloma viability, CellTiter-Glo ATP, 48 h; series mostly up to 45.8 µM. Put shortly: as §2
A short description of assay [6]: Quantitative High-Throughput drug screen in 47 multiple myeloma cell lines against the NCATS MIPE library collection: KMS27_JCRB cell viability assay (AID 1918970). Further: nearly all actives have a fitted effect of over 30% in size. The following applies: KMS27 myeloma cells, CellTiter-Glo ATP viability, 48 h; series mostly up to 45.8 µM. Put shortly: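 Each line is seeded at 500 cells per well and treated with library compounds for 48 hours under 37 °C, 5% CO2. CellTiter-Glo is then added for 5 min at room temperature before median relative luminescence is recorded.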

Assay [7] in a line: Quantitative High-Throughput drug screen in 47 multiple myeloma cell lines against the NCATS MIPE library collection: KMS12PE_JCRB cell viability assay (AID 1918972). Further: nearly all actives have a fitted effect of over 30% in size. The following applies: KMS12PE myeloma viability, CellTiter-Glo ATP, 48 h; series mostly up to 45.8 µM. A digest of the protocol: as §2
Assay [8] is described as follows: Quantitative High-Throughput drug screen in 47 multiple myeloma cell lines against the NCATS MIPE library collection: KMS20_JCRB cell viability assay (AID 1918973). Further: nearly all actives have a fitted effect of over 45% in size. The following applies: CellTiter-Glo ATP, 48 h; series mostly up to 45.8 µM. Put shortly:
as §2

Assay [9] in a line: Quantitative High-Throughput drug screen in 47 multiple myeloma cell lines against the NCATS MIPE library collection: MMM1_PLB cell viability assay (AID 1918976). Further: nearly all actives have a fitted effect of over 35% in size. The following applies: MMM1 myeloma cells viability, CellTiter-Glo, 48 h; series mostly up to 45.8 µM. Put shortly: (§3)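 ATP-based luminescence (CellTiter-Glo, 5 min RT incubation) quantified surviving cells following two days' treatment with MIPE 4.0 agents at 37 °C, 5% CO2.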

The nature of assay [10]: Quantitative High-Throughput drug screen in 47 multiple myeloma cell lines against the NCATS MIPE library collection: NCIH929_DSMZ cell viability assay (AID 1918978). Further: nearly all actives have a fitted effect of over 35% in size. The following applies: NCI-H929 myeloma viability, CellTiter-Glo ATP, 48 h; series mostly up to 45.8 µM. Put shortly: as §3
Assay [11] can be described thus: Quantitative High-Throughput drug screen in 47 multiple myeloma cell lines against the NCATS MIPE library collection: OCIMY1_PLB cell viability assay (AID 1918979). Further: nearly all actives have a fitted effect of over 35% in size. The following applies: OCI-MY1 myeloma viability, CellTiter-Glo ATP, 48 h; series mostly up to 45.8 µM. A digest of the protocol:
as §3

A short description of assay [12]: Quantitative High-Throughput drug screen in 47 multiple myeloma cell lines against the NCATS MIPE library collection: KMS26_JCRB cell viability assay (AID 1918975). Further: nearly all actives have a fitted effect of over 45% in size. The settings on record: KMS26 myeloma cells viability, CellTiter-Glo ATP, 48 h; series mostly up to 45.8 µM. A digest of the protocol:
(§4)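 Luminescent ATP measurement with CellTiter-Glo gives viability, scaled between DMSO-only wells (100%) and media-only wells (0%). Cells, 500 per well, faced library compounds for 48 hours at 37C.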

Assay [13] is described as follows: Quantitative High-Throughput drug screen in 47 multiple myeloma cell lines against the NCATS MIPE library collection: MM1S_ATCC cell viability assay (AID 1918980). Further: nearly all actives have a fitted effect of over 45% in size. The following applies: MM1S myeloma viability, CellTiter-Glo ATP luminescence, 48 h; series mostly up to 45.8 µM. Put shortly:
as §3

Assay [14] in a line: Quantitative High-Throughput drug screen in 47 multiple myeloma cell lines against the NCATS MIPE library collection: INA6_PLB cell viability assay (AID 1918965; further: nearly all actives have a fitted effect of over 55% in size). The following applies: INA6 myeloma viability, CellTiter-Glo ATP luminescence, 48 h; series mostly up to 45.8 µM. A digest of the protocol:
as §2

A short description of assay [15]: Quantitative High-Throughput drug screen in 47 multiple myeloma cell lines against the NCATS MIPE library collection: KMS12BM_JCRB cell viability assay (AID 1918971). Further: nearly all actives have a fitted effect of over 35% in size. The following applies: KMS12BM myeloma viability, CellTiter-Glo ATP, 48 h; series mostly up to 45.8 µM. A digest of the protocol: as §4
The nature of assay [16]: Quantitative High-Throughput drug screen in 47 multiple myeloma cell lines against the NCATS MIPE library collection: MOLP8_DSMZ cell viability assay (AID 1918977). Further: nearly all actives have a fitted effect of over 45% in size. The settings on record: MOLP8 myeloma viability, CellTiter-Glo ATP luminescence, 48 h; series mostly up to 45.8 µM. A digest of the protocol:
as §3

A short description of assay [17]: Quantitative High-Throughput drug screen in 47 multiple myeloma cell lines against the NCATS MIPE library collection: KMS21BM_JCRB cell viability assay (AID 1918974). The following applies: ATP luminescence, 48 h; viability: at 45.8 µM (top of the series) unless noted. Put shortly: as §2
The nature of assay [18]: Quantitative High-Throughput drug screen in 47 multiple myeloma cell lines against the NCATS MIPE library collection: KHM11_PLB cell viability assay (AID 1918962). Further: nearly all actives have a fitted effect of over 35% in size. The settings on record: KHM11 myeloma cell viability, CellTiter-Glo ATP luminescence, 48 h; series mostly up to 45.8 µM. A digest of the protocol: as §1

Inconclusive results are not listed. Active and inactive are the calls of the source. The call rests on the fitted dose curve; in most records, active means well fitted curve in the direction sought with a large enough effect; inconclusive means small, poorly fitted or top-dose-only effect, or another doubt; inactive means no such curve, though single readings can be large; an effect the other way counts as inactive or inconclusive.
Potency means the concentration at half of the fitted maximal effect.

Turning to `Cc1ccc(CN2CCNCC2)cc1NC(=O)CNc1ccc(F)c(F)c1`, the Potency entry in [1], in [2], in assay [3], in assay [4], in assay [6] and in assay [7] was “inactive” each time. Besides, the Potency entry in assay [8], in assay [10] and in [11] was “inactive” throughout. Further, the Potency in assay [5] is 5.9 µM (active); in [9] it was 16.6 µM (active).

As for `Cc1nc2cnc3ccc(C#Cc4cccnc4)cc3c2n1-c1ccc(C(C)(C)C#N)cc1`, the Potency in assay [1] is 0.148 µM (active); in assay [3] it was 0.935 µM (active); in assay [4] it was 0.166 µM (active); in assay [5] it was 0.0264 µM (active); in [8], 0.0148 µM (active); in [12], 1.32 µM (active). The Potency in assay [9] is 0.148 µM (active); in assay [10], 0.0264 µM (active); in [11], 1.48 µM (active); in [13], 0.0743 µM (active).

`Cc1cc(Nc2cc(N3CCN(C)CC3)nc(C=Cc3ccccc3)n2)n[nH]1`: the Potency in [1] is 7.62 µM (active); in assay [2], 4.81 µM (active); in [14] it was 3.4 µM (active); in assay [3] it was 30.3 µM (active); in assay [5] it was 8.55 µM (active); in assay [6], 15.2 µM (active). In addition, the Potency is 48.1 µM (active) in [15]; 4.29 µM (active) in [8]; 21.5 µM (active) in [12]; 30.3 µM (active) in [9]; 9.59 µM (active) in assay [16]; 6.79 µM (active) in assay [10]. Further, the Potency in assay [11] is 5.4 µM (active); in assay [13] it was 17.1 µM (active).

`CS(=O)(=O)c1ccc(-c2cnc(N)c(C(=O)Nc3ccccc3)n2)cc1`: the Potency result in [3], in assay [8], in [10] and in assay [11] was “inactive” throughout. The Potency in assay [4] was 4.18 µM (active).

The viability is a read-out of living cells in per cent, often relative to untreated cells. Take `Nc1ccn([C@@H]2CS[C@H](CO)O2)c(=O)n1`: the Potency result in assay [1], in assay [15] and in assay [7] was “inactive” in each case. In addition, the results for the Potency in assay [5], in assay [8] and in assay [10] were 24.1 µM (active), 10.8 µM (active) and 38.2 µM (active), respectively. In addition, in [17], the viability is 155% [at 92.2 µM] (active).

As to `COc1cccc(-c2ccc(NC(=O)C3=C(C(=O)O)CCC3)c(F)c2)c1`, the Potency result in assay [18], in assay [4], in assay [5] and in [11] was “inactive” each time. For the same molecule, the Potency in assay [1] is 23.5 µM (active); in [14] it was 4.69 µM (active); in assay [15], 20.9 µM (active); in [7], 2.96 µM (active); in assay [13] it was 3.72 µM (active).

Consider `COC(=O)Nc1nc2ccc(C(=O)c3ccc(F)cc3)cc2[nH]1`, for which the Potency was 0.264 µM (active) in assay [18]; 0.59 µM (active) in assay [1]; 2.35 µM (active) in [3]; 0.833 µM (active) in assay [15]; 0.296 µM (active) in assay [17]; 5.26 µM (active) in [12]. The Potency in assay [9] is 11.8 µM (active); in assay [16], 0.418 µM (active); in [11], 0.662 µM (active).

As to `COCCn1c2c([n+](Cc3cnccn3)c1C)C(=O)c1ccccc1C2=O`, the Potency in assay [18] is 0.0296 µM (active); in assay [1] it was 0.0264 µM (active); in [3], 0.0023 µM (active); in assay [4], 0.0526 µM (active); in [15] it was 0.0418 µM (active); in assay [8], 0.0235 µM (active). Besides, the Potency in assay [12] is 0.0148 µM (active); in assay [9], 0.0166 µM (active); in assay [16], 0.0235 µM (active); in [10], 0.0332 µM (active); in assay [11], 0.0264 µM (active); in assay [13], 0.0037 µM (active).

On to `CC(C)(C)c1cc(NC(=O)Nc2ccc(-c3cn4c(n3)sc3cc(OCCN5CCOCC5)ccc34)cc2)no1`, for which the Potency is 3.32 µM (active) in assay [14], 13.2 µM (active) in [5], 16.6 µM (active) in assay [15] and 18.7 µM (active) in assay [12]. Besides, the Potency result in assay [17], in assay [10] and in assay [13] was “inactive” throughout.

These data come from PubChem BioAssay (NCATS).
